Test results taken from the supplement of paper PMC9694430.
Counter-ions that a name gives are not always drawn.

Experiments:
Assay in all cases: thermal shift delta Tm vs DMSO control; higher = stronger stabilization (binding)
Settings in all cases: 12.5 µM; protein concentration 2 µM
LOC_OS02G45750-cb003 = test system: LOC_OS02G45750-cb003
Method in brief: (§1)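 Purified, E. coli-expressed rice kinase domain constructs were tested by differential scanning fluorimetry in 96-well plates: 19.5 μl of 2 μM kinase in 100 mM potassium phosphate pH 7.5, 150 mM NaCl, 10% glycerol, 5 × SYPRO Orange, plus compound in DMSO. Fluorescence was read from 25°C to 95°C at 0.05°C/s. Melting temperatures came from Boltzmann fits, and the shift is the triplicate mean relative to protein with DMSO alone.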

LOC_OS02G54510-cb004 = test system: LOC_OS02G54510-cb004
Method in brief: as §1

LOC_OS03G04050-cb001 = test system: LOC_OS03G04050-cb001
Method in brief: as §1

LOC_OS03G12390-cb001 = test system: LOC_OS03G12390-cb001
Method in brief: as §1

LOC_OS03G27990-cb004 = test system: LOC_OS03G27990-cb004
Method in brief: as §1

LOC_OS03G50450-cb001 = test system: LOC_OS03G50450-cb001
Method in brief: as §1

LOC_OS03G50810-cb003 = test system: LOC_OS03G50810-cb003
Method in brief: as §1

LOC_OS04G35114-cb001 = test system: LOC_OS04G35114-cb001
Method in brief: as §1

LOC_OS04G38480-cb003 = test system: T1, LOC_OS04G38480-cb003
T1 sequence (whole entry): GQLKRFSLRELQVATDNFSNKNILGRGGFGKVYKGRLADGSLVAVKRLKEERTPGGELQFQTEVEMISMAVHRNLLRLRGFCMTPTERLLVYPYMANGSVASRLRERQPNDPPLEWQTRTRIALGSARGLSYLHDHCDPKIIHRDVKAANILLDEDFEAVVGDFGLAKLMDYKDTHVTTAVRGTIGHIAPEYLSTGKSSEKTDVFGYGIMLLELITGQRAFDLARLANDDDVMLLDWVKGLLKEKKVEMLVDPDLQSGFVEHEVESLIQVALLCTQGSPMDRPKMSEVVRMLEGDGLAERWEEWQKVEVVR
Method in brief: as §1

LOC_OS04G41100-cb001 = test system: T2, LOC_OS04G41100-cb001
T2 sequence (whole entry): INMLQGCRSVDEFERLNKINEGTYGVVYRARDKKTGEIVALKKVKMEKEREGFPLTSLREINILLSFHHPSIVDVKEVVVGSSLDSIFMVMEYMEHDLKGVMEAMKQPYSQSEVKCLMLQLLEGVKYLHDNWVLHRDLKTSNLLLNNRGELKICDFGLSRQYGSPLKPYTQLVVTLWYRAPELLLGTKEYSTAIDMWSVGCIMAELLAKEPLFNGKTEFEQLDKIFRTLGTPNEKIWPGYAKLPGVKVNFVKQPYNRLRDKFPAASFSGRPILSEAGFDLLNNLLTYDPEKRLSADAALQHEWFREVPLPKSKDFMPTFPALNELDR
Method in brief: as §1

SMILES	thermal shift delta Tm (LOC_OS02G45750-cb003) [°C]	thermal shift delta Tm (LOC_OS02G54510-cb004) [°C]	thermal shift delta Tm (LOC_OS03G04050-cb001) [°C]	thermal shift delta Tm (LOC_OS03G12390-cb001) [°C]	thermal shift delta Tm (LOC_OS03G27990-cb004) [°C]	thermal shift delta Tm (LOC_OS03G50450-cb001) [°C]	thermal shift delta Tm (LOC_OS03G50810-cb003) [°C]	thermal shift delta Tm (LOC_OS04G35114-cb001) [°C]	thermal shift delta Tm (LOC_OS04G38480-cb003) [°C]	thermal shift delta Tm (LOC_OS04G41100-cb001) [°C]
COc1cc2ncnc(Nc3ccc(F)c(Cl)c3)c2cc1NC(=O)/C=C/CN1CCCCC1	1.69	0.71	1.08	0.21	1.04	1.79	0.95	1.15	1.53	0.71
Cc1cc(O)c(-c2ccc([C@@H](C)CN)cc2)c2c1[nH]c(=O)c1sccc12 [OTS514 hydrochloride]	0.87	1.1	0.44	0.55	0.52	0.04	0.85	1.39	1.65	3.58
COc1cc(Nc2ncc(F)c(Nc3ccc4c(n3)NC(=O)C(C)(C)O4)n2)cc(OC)c1OC [R406 (free base)]	4.87	3.74	0.5	7.52	1.81	8.85	4.46	2.9	4.51	1.22
CSc1cccc(Nc2ncc3cc(-c4c(Cl)cccc4Cl)c(=O)n(C)c3n2)c1	1.81	1.36	0.46	0.1	0.26	0.49	0.58	2.51	1.67	0.59
O=C(NOCC(O)CO)c1cc(Br)c(F)c(F)c1Nc1ccc(I)cc1F (stereo not given)	-0.49	-0.06	0.63	0.93	0.15	0.19	0.19	0.09	1.04	3.8
